Reference: PubChem BioAssay AID652174 (National Center for Advancing Translational Sciences (NCATS), 2013)
Active and inactive are the calls of the source. Calls follow the shape of the dose curve; as a rule, active = well fitted curve in the direction sought with a large enough effect; inactive = no such curve, though single readings can be large or run the other way.

Target: Ubiquitin carboxyl-terminal hydrolase 2 (Homo sapiens) (UniProt O75604)
Assay: Confirmation Assay for Inhibitors of Ubiquitin-specific Protease USP2a Using CHOP2 as the Reporter: SAR
Details: USP2 core, Ub-CHOP2 reporter, fluorescence 485/531
Description: Homeostasis of cellular proteins is maintained through a combination of synthesis and degradation. The pathway that accounts for the majority of protein degradation is the ubiquitin-proteasomal pathway. Ubiquitin (Ub) is highly conserved in all cells and the generation of a multi-Ub chain typically targets proteins for degradation by the proteasome. However, ubiquitination is highly reversible and dynamic. Deubiquitination, the reverse process, is catalyzed through the action of enzymes referred to as isopeptidases or deubiquitinating enzymes (DUBs). This group of enzymes is collectively responsible for maintaining adequate pools of free ubiquitin and regulating the ubiquitination status of cellular proteins. […] Thus, this coupled assay gives a fluorescent read-out at excitation/emission wavelengths of 485/531. […]
The assay buffer, prepared fresh at the day of the assay, contains 20mM Tris-HCl pH 8.0, 2mM CaCl2, 2mM beta-Mercaptoethanol, 0.05% CHAPS. […] Plates were read after 60min RT incubation on a ViewLux (Perkin Elmer) plate reader using the following wavelengths Ex 485nm /Em 531nm. […] Concentration-response curves were fitted to the normalized data and the concentration-response curves were then classified based on curve quality (r2), response magnitude and degree of measured activity. The time zero reading was used to flag fluorescence artifacts. […]

Sequence of Ubiquitin carboxyl-terminal hydrolase 2 (Homo sapiens) (O75604 whole entry, looked up): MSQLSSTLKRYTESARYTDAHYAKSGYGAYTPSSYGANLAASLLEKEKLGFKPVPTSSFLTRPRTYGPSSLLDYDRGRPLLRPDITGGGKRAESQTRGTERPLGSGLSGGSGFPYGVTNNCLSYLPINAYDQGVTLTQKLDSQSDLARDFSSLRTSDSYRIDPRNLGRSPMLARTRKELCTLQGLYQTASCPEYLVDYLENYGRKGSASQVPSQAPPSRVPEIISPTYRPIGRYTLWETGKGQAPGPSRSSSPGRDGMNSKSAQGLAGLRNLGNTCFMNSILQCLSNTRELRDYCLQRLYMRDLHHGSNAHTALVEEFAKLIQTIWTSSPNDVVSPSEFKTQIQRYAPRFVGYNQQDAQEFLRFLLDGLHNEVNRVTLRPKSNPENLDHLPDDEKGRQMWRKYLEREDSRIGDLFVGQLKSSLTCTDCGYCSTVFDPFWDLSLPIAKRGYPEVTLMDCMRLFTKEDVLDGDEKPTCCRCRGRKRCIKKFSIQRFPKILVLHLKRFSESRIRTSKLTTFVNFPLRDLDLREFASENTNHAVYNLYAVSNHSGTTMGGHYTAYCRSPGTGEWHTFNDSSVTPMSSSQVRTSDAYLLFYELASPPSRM

| Structure (SMILES) | Potency |
| --- | --- |
| Cc1ccc(S(=O)(=O)Nc2ccccc2C(=O)Nc2nc(-c3ccccc3)cs2)cc1 | 11.3 µM (active) |
| Cc1ccc(S(=O)(=O)Nc2ccccc2C(=O)Nc2nc(-c3ccc(Cl)cc3)cs2)cc1 | 5.65 µM (active) |
